From ChEMBL document CHEMBL1157539, “Thousands of chemical starting points for antimalarial lead identification” (Nature, 2010)

Experiments:
Type in all cases: functional
[1] = tested on: Plasmodium falciparum; assay: GSK_TCMDC: Inhibition of Plasmodium falciparum 3D7 in whole red blood cells, using parasite LDH activity as an index of growth. Test compounds present at 2uM
[2] = tested on: Plasmodium falciparum; assay: GSK_TCMDC: Inhibition of Plasmodium falciparum Dd2 in whole red blood cells, using parasite LDH activity as an index of growth. Test compounds present at 2uM
[3] = tested on: HepG2; assay: GSK_TCMDC: Percent inhibition of human HepG2 cell line. Test compounds present at 10uM.

Row | SMILES | Inhibition [1] | Inhibition [2] | Inhibition [3]
1 | Cc1cccc2nc(-c3cccc(-c4cccc(CNCc5ccccc5)c4)c3)[nH]c12.O=C(O)C(F)(F)F | 100% | 56% | 3%
2 | CN(C)c1ccc(CN2CCC(CNC(=O)c3cc(-c4cccc(F)c4)cs3)C2)cc1.O=C(O)C(F)(F)F (stereo not drawn) | 96% | 13% | 48%
3 | CN(CCCc1c[nH]c2ccccc12)CC1CCN(C(=O)/C=C/c2ccc(Cl)c(Cl)c2)CC1 | 99% | 25% | 37%
4 | Clc1cc(Cl)cc(Nc2ccnc(Nc3cc(Cl)cc(Cl)c3)n2)c1 | 99% | 73% | 11%
5 | COc1ccc(CCN2CC[C@H](Nc3nc(-c4ccc(F)c(F)c4)nc4ccccc34)C2)cc1S(N)(=O)=O.Cl | 99% | 64% | 18%
6 | Br.N=C(N)c1ccc(C(=O)Nc2cccc(C(=N)N)c2)cc1 | 88% | 82% | 13%
7 | O=C(/C=C/c1ccc(Cl)c(Cl)c1)NCCCCN1CCC(c2c[nH]c3ccccc23)CC1 | 91% | 11% | 57%
8 | Cc1cc(CN2CC[C@H](NC(=O)c3ccc(Cl)c(Cl)c3)C2)ccc1OC1CCN(C)C1.O=C(O)C(F)(F)F (stereo partly drawn) | 100% | 24% | 71%
9 | OC(c1ccc2ccccc2c1)C1CN(CCc2ccccc2)CCC1(O)c1ccccc1 (stereo not drawn) | 99% | 96% | 1%
10 | Cc1ccc(-c2nc3cc(NC(=O)c4ccc([N+](=O)[O-])o4)ccc3o2)cc1Cl | 100% | 97% | 24%
11 | CC(=O)N[C@H](C(=O)Nc1cccc(-c2ccc(-c3nc4cccc(C)c4[nH]3)s2)c1)C(C)C | 93% | 29% | 33%
12 | CO/C(=C\C=C\c1cc2cc(Cl)c(Cl)cc2[nH]1)C(=O)NC1CC2CCCC(C1)N2C (stereo not drawn) | 93% | 51% | 42%
13 | N=C(N)c1ccc(NCc2cccc(C(=O)O)c2)cc1.O=C(O)C(F)(F)F | 84% | 79% | 7%
14 | O=C(NC1CCN(c2ncc(C(F)(F)F)cc2Cl)CC1)c1cccs1 | 84% | 65% | 15%
15 | CCCCCCCN1CCC(CC(=O)Nc2ccnc3ccc(OC)cc23)C(CC)C1 (stereo not drawn) | 100% | 75% | 14%
16 | Cc1c(CN2CCC(N3CCC(C(=O)NC4CC4)CC3)CC2)[nH]c2c(Cl)cccc12 | 92% | 3% | 22%

Row | SMILES | Inhibition [1] | Inhibition [2] | Inhibition [3]
17 | CCN(CCCN1CCCCC1)c1cc(C)nc(Nc2cc(C)ccc2C)n1.O=C(O)C(F)(F)F | 93% | 42% | 34%
18 | CNC(=O)C1Cc2c([nH]c3ccc(Cl)cc23)C2(CCN(CCc3ccccc3)CC2)N1 (stereo not drawn) | 98% | 16% | 2%
19 | Cc1cc(N(C)CCCN(C)C)nc(Nc2ccc(Cl)cc2)n1 | 100% | 79% | 7%
20 | CC(C)(NCc1ncc[nH]1)c1nc(-c2ccc(Cl)c(O)c2)c(-c2ccncc2)[nH]1.Cl | 95% | 97% | 42%
21 | O=C(Nc1ccccc1)N(Cc1cccc(-c2ccc(CNCc3ccc4c(c3)OCO4)cc2)c1)C1CCN(Cc2ccccc2)CC1.O=C(O)C(F)(F)F | 100% | 82% | 27%
22 | COc1ccc(OC)c(NC(=O)c2c(-c3c(F)cccc3Cl)noc2C)c1 | 94% | 25% | 0%
23 | O=C(c1ccc([N+](=O)[O-])o1)N1CCC(c2cn(Cc3cccc(F)c3)c3ccccc23)CC1 | 97% | 95% | 1%
24 | FC(F)(F)c1cccc(CCNc2nccc(NCc3ccc(Cl)cc3Cl)n2)c1 | 97% | 59% | 8%
25 | CC(C)(C)OC(=O)C1CCCN(Cc2ccc(-c3cccc(-c4nc5ccccc5[nH]4)c3)cc2)C1.O=C(O)C(F)(F)F (stereo not drawn) | 93% | 27% | 37%
26 | CCNc1cc(C(=O)N[C@@H](Cc2ccccc2Cl)[C@H](O)CNC2CCCCC2)cc(N2CCCCS2(=O)=O)c1.Cl | 99% | 97% | 6%
27 | N#Cc1cccc(C(=O)Nc2cccc(-c3ccc(C(=O)NCCCN4CCOCC4)cc3)c2)c1 | 96% | 21% | 21%
28 | [O-][s+]1c(Cl)c(-c2ccc(Cl)cc2)c2ccc(Cl)cc21 (stereo not drawn) | 91% | 99% | 33%
29 | Cc1ccc2c(=O)c3cc(C)ccc3[nH]c2c1 | 96% | 94% | 10%
30 | COc1cccc(CNC(=O)c2ccnc(-c3ccc(CNCCOc4ccccc4)cc3)c2)c1.O=C(O)C(F)(F)F | 83% | 10% | 23%
31 | Cc1c[nH]c2ccc(/C=C/C(=O)NC3CCC(CCN4CCc5ccc(C#N)cc5CC4)CC3)cc12.Cl (stereo not drawn) | 100% | 91% | 9%
